Test results as given in PubChem BioAssay (EPA / NIEHS).
Activity calls are given as the source filed them. Rule for the calls: active = hit-call score of the fitted dose curve at least 0.9, where 1 is the maximum; inactive = score below 0.9.

Test: ATG_DR4_LXR_CIS: Attagene CIS-FACTORIAL HepG2 Assay for human Liver X Receptor (LXR), DR4 submotif (AID 2282929)
Settings: HepG2 Attagene DR4 cis-reporter, mRNA transcription; actives raise or lower the signal
Method: ATG_CIS is a cell-based, multiplexed-readout assay that uses HepG2, a human liver cell line, with measurements taken at 24 hours after chemical dosing in a 24-well plate.ATG_DR4_LXR_CIS is one of 52 assay component(s) measured or calculated from the ATG_CIS assay. It is designed to make measurements of mRNA induction, a form of inducible reporter, as detected with fluorescence intensity signals by Reverse transcription polymerase chain reaction (RT-PCR) and Capillary electrophoresis technology.Data from the assay component ATG_DR4_LXR_CIS was analyzed into 1 assay endpoint. This assay endpoint, ATG_DR4_LXR_CIS, was analyzed with bidirectional fitting relative to DMSO as the negative control and baseline of activity. Using a type of inducible reporter, measures of mRNA for gain or loss-of-signal activity can be used to understand the reporter gene at the transcription factor-level as they relate to the gene NR1H2 and NR1H3. Furthermore, this assay endpoint can be referred to as a primary readout, because this assay has produced multiple assay endpoints where this one serves a reporter gene function. To generalize the intended target to other relatable targets, this assay endpoint is annotated to the nuclear receptor intended target family, where the subfamily is non-steroidal.
Human liver HepG2 cells are transiently transfected with multiple reporter transcription units (MRTUs) in 6-well plates using FuGene 6 reagent (Roche; 3 ml FuGene/1 mg DNA). The MRTU constructs are regulated by a cis-regulating element (promoter). […] A major difference between the CIS and TRANS system is that in CIS activities of endogenous TFs are measured, whereas the TRANS assay evaluates changes in activities of exogenous, chimeric NR-Gal4 proteins. […] At the end of 24 hour incubation, total RNA was isolated using TriZol reagent (Invitrogen). The isolated RNA is then reverse-transcribed using oligo(dT) primer and Mo-MLV reverse transcriptase (Invitrogen) with DNAse I (Ambion) treatment for 30 min. The one-tenth of the produced cDNA was amplified by PCR using Taq DNA polymerase (Invitrogen) and two reporter sequence-specific primers. The PCR products were fluorescently labeled by primer extension with 6-arboxyfluorescein (6-FAM) 5'-labeled reporter sequence-specific primer (2 min at 95 C, 20 s at 68 C and 10 min at 72 C) and these products were digested with 5U of HpaI (New England Biolabs) for 2h at 37 C. The fragments were purified using Qiaquick PCR columns (Qiagen), analyzed on an ABI 3130xL genetic analyzer (Applied Biosystems) with peak positions identified by using a set of X-rhodamine (ROX)-labeled MapMarker1000 molecular weight standards (BioVentures). The raw capillary electrophoresis data was processed using Attagraph software (Attagene).

Row | SMILES | outcome | AC50
1 | CC(CCC(=O)O)(c1ccc(O)cc1)c1ccc(O)cc1 | inactive | –
2 | NC(=O)Nc1ccccc1 | inactive | –
3 | CC1=CC(C)C(C=O)CC1 (stereo not given) | inactive | –
4 | CC(C)c1ccc2ncccc2c1 | inactive | –
5 | CCCCNC(=S)NCCCC | inactive | –
6 | C=Cc1ccc(OC(C)=O)cc1 | inactive | –
7 | CN1CCN(C)CC1 | inactive | –
8 | CC1=CCC(C(C)C)C=C1 (stereo not given) | inactive | –
9 | O=C(O)c1cc(O)c2ccccc2c1O | – | 42.5 µM (active)
10 | CCCCCCOc1ccc(N)cc1 | – | 159 µM (active)
11 | C=C(C)C1CC=C(C)CC1 (stereo not given) | inactive | –
12 | C=CCNCC=C | inactive | –
13 | CC(=O)CC(=O)Nc1ccccc1C | inactive | –
14 | CC(=O)CCC1=C(C)CCCC1(C)C | inactive | –
15 | O=C(O)CC(C(=O)O)S(=O)(=O)O (stereo not given) | inactive | –
16 | O=C(Nc1ccccc1)c1cc(Cl)ccc1O | inactive | –
17 | CCc1occc(=O)c1O | inactive | –
18 | Cc1c[nH]c(=O)[nH]c1=O | inactive | –
19 | CC1=CCC2CC1C2(C)C (stereo not given) | inactive | –
20 | C=CC(=O)NCOCCCC | inactive | –

Row | SMILES | outcome | AC50
21 | Cc1cc(=O)[nH]c(=O)[nH]1 | inactive | –
22 | CC=CC(=O)OCC(C)C | inactive | –
23 | CC(=O)OC1CCCCC1C(C)(C)C (stereo not given) | inactive | –
24 | CC(C)(C)N | inactive | –
25 | O=S(=O)(O)c1ccc(N=Nc2c(O)ccc3ccccc23)cc1 | inactive | –
26 | CC(C)[N+](C)(CCOC(=O)C1c2ccccc2Oc2ccccc21)C(C)C | inactive | –
27 | Cc1c(C(=O)c2c[nH]n(C)c2=O)ccc(S(C)(=O)=O)c1C1=NOCC1 | inactive | –
28 | CCCCNS(=O)(=O)c1ccc(C)cc1 | inactive | –
29 | Nc1nc(N)nc(-c2ccccc2)n1 | inactive | –
30 | CCC(C)C(=O)OC (stereo not given) | inactive | –
31 | Oc1c(Cl)cc(Cl)c(Cl)c1Cl | inactive | –
32 | CC1=NN(c2ccc(S(=O)(=O)O)cc2)C(=O)C1N=Nc1ccccc1 (stereo not given) | inactive | –
33 | CCCc1ccc(O)c(OC)c1 | – | 33.8 µM (active)
34 | Fc1ccc(Br)cc1 | inactive | –
35 | CCCCCCCC(=O)OCC(COC(=O)CCCCCCC)OC(=O)CCCCCCC | inactive | –
36 | Cc1ccc(C)c(OCCCC(C)(C)C(=O)O)c1 | inactive | –
37 | C=C[Si](OCCOC)(OCCOC)OCCOC | inactive | –
38 | CC(C)OC(=O)c1ccccc1 | inactive | –
39 | C=CCCCCCCCCOC(C)=O | inactive | –
40 | CC=C(C)C=CC=C(C)C | inactive | –
